From PubChem
Sampled rows, rich in hits. Any-hit rate of the full collection: about 2.4%.
D2 PAM-1: positively modulates the human D2 dopamine receptor allosterically; hit rate 0.34% among 340,000; HEK293 T-REx D2, calcium flux, EC20 dopamine potentiation; potentiation, % at 10 µM;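 active = potentiation over 3 SD above the plate norm, cut at about 30% in these data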
Target sequence (P14416 whole entry, looked up): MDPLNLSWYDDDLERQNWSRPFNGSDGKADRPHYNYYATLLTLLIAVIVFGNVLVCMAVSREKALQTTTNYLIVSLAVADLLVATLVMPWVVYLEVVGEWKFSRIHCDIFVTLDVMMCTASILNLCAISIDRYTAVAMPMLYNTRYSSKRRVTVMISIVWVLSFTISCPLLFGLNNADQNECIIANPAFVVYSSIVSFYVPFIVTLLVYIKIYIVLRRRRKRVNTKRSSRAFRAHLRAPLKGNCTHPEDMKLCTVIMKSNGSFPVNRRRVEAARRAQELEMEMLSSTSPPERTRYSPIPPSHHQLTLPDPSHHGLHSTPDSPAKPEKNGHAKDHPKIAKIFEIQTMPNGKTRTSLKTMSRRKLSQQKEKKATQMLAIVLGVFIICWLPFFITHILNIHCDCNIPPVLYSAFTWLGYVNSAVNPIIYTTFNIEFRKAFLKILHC
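Potentiation of an EC20 dopamine calcium response measured kinetically over 180 s, after a preceding 180 s compound-only read flagging agonists. Cells: inducible Hek293 Trex D2 line, 4000/well, cultured overnight at 30 C before dye loading.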
D2 antagonist: antagonizes the human D2 dopamine receptor | P14416 | HEK293 TREx D2 cells, calcium flux, dopamine EC80 | inhibition, % at 10 µM | hit rate 2% among 340,000 | AID 485344; in the data active = inhibition above about 30%; inactive = below that, where a call was filed
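Read-out: kinetic calcium fluorescence (1 cycle/s) in inducible HEK293 T-REx D2 cells after an EC80 dopamine addition that followed 180 s compound preincubation. Loss of the dopamine response indicates antagonism.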
D2 ag-1: agonists of human D2 dopamine receptor (beta-arrestin). DiscoveRx PathHunter D2 beta-arrestin, luminescence, 90 min; 100% = 57 uM dopamine signal. activation, % (no concentration beside the values). hit rate 0.084% among 360,000. AID 624465; in the data active = activation above about 40%; inconclusive = between about 15% and that limit
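Agonist mode: compounds alone added to overnight-plated D2 PathHunter cells for 90 min at 37 C, with 57 uM final dopamine (EC100) defining full response. Beta-arrestin recruitment detected by chemiluminescent reagent, read after 1 h at ambient temperature.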
D2 PAM-2: potentiates the human D2 dopamine receptor allosterically; DiscoveRx D2 beta-arrestin cells, luminescence, 90 min; 100% = 57 uM dopamine signal; potentiation, % (no concentration beside the values); hit rate 0.23% among 360,000; in the data active = potentiation above about 50%; inconclusive = mostly about 30% to 49%
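PathHunter D2 cells, attached overnight at 37 deg C, received compound in DMSO plus dopamine at EC20 (50 nM final) for 90 min at 37 deg C. Beta-arrestin recruitment was read as luminescence after 1 h with detection reagent at ambient temperature.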
D2 ag-2: agonists of human D2 dopamine receptor. P14416. activation, % at 2 µM. HEK293 T-REx D2 cells, calcium flux agonist mode. hit rate 0.53% among 340,000;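 active = activation over 3 SD above normal in the single-dose calcium agonist read, cut at about 30% in these data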
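Calcium-flux readout, 1 cycle/sec over 180 s following compound pin transfer, in inducible HEK293 Trex D2 cells (force-coupled); dopamine controls included. Positive calcium responses during this window marked compounds as potential agonists.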
D3 ag: activates human D3 dopamine receptor beta-arrestin recruitment; Potency, µM (highest dose often 76.9 µM), hits mostly activators; hit rate 4% among 2,300; shares compounds with D2 ag-2; DiscoveRx D3 beta-arrestin cells, luminescence, 90 min; also: nearly all actives have a fitted effect of over 70% in size
D2 ag-3: activates human D2 dopamine receptor in D3 counterscreen | Potency, µM (series often up to 76.9 µM), actives largely listed as activators | DiscoveRx PathHunter D2 beta-arrestin, luminescence, 90 min; response scale: percent relative to full dopamine signal | hit rate 5.9% among 2,300 | shares compounds with D2 ag-2 | AID 720507; also: nearly all actives have a fitted effect of over 70% in size
Hits are given with their value; n = inactive; u = inconclusive; x = no result shown; ! = not active in a repeat. Unless noted, calls follow the shape of the dose curve; as a rule, active = well fitted activation curve with a large enough effect; inconclusive = small, poorly fitted or top-dose-only effect; inactive = flat fitted curve, though single readings scatter.

SMILES | D2 PAM-1 | D2 antagonist | D2 ag-1 | D2 PAM-2 | D2 ag-2 | D3 ag | D2 ag-3
CCCCCc1nc2c(c(=O)c3ccccc3n2C)c(=O)n1C1CCCCCC1 | n | 45.8 | n | n | 36.3 | n | n
CC(C)(C)c1ccc(OCC(=O)Nc2ccc(Cl)cc2C(=O)c2ccccc2)cc1 | n | x | x | x | n | x | x
CN1C(=O)/C(=C\c2ccc(N3CCCCC3)o2)C(=O)NC1=S | n | n | n | n | 33 | n | n
CC(=O)N1CCC(N2CCCC(C(=O)c3cccc(Cl)c3)C2)CC1 (configuration not stated) | n | 78 | 58 | 55 | 84 | u | u
CCCCn1c(O)c(C(C)=NCCc2c[nH]c3ccccc23)c(=O)[nH]c1=O | n | n | n | n | n | x | x
Cc1cccc(CN2C(=O)CN=C(c3ccccc3)c3cc(Cl)ccc32)c1 | n | x | x | x | n | x | x
NCCc1ccc(O)cc1 | n | 46.6 | n | n | 51.1 | u | n
O=C1NC(=S)N(c2ccc(Cl)cc2)C(=O)/C1=C/N1CCN(C(=O)c2ccco2)CC1 | n | n | n | n | n | n | n
CN1C[C@H](C(=O)N[C@]2(C)O[C@@]3(O)[C@@H]4CCCN4C(=O)[C@H](Cc4ccccc4)N3C2=O)CC2c3cccc4[nH]cc(c34)C[C@H]21 (some centres not stated) | n | 88.1! | u | n | 81.5! | n | u
c1ccc(CCN2CCC(N3CCN(c4ccccc4)CC3)CC2)cc1 | n | 71.8 | u | n | 74.3 | u | u
CCc1ccc(CNCCc2c[nH]c3ccccc23)cc1 | n | n | n | n | n | n | n
Cc1nnc(NC(=O)c2cccn(Cc3ccccc3F)c2=O)s1 | n | x | x | x | n | x | x
CCCc1nc(SC)ncc1C(=O)Nc1ccc(Cl)cc1C(=O)c1ccccc1 | x | x | x | x | n | x | x
O=C(Nc1ccc2c(c1)OCO2)c1cccn(Cc2ccccc2)c1=O | n | x | x | x | x | x | x
Cn1c(=O)oc2cc(S(=O)(=O)NCCN3CCN(c4ccccc4)CC3)ccc21 | n | 65 | n | n | 71 | n | u
CCOc1ccc(NC(=O)c2c(O)[nH]c(=O)[nH]c2=O)cc1 | x | x | n | n | x | x | x
COc1ccc(CN2CCN(c3ccccc3)CC2)c(C)c1C | n | 65.2 | n | n | 63.4 | n | n
CCOC(=O)C1CCN(Cc2ccc(Cl)nc2)CC1 | n | 46.7 | n | n | 46.8 | n | n
CC(CCc1ccccc1)NC(C)C(O)c1ccc(O)cc1 (configuration not stated) | n | 63.8 | n | n | 71.0 | n | n
CCCOC(=O)c1ccccc1C(=O)OCCC | n | n | n | n | n | n | n
CC(=O)O[C@H]1[C@H]2O[C@]23[C@@H]2CC[C@]4(O)C[C@@H](O)CC[C@]4(C)C2CC[C@]3(C)[C@H]1c1ccc(=O)oc1 (some centres not stated) | n | n | n | n | n | n | n
CN1CCN(c2ncnc(Cl)c2N)CC1 | n | n | n | n | n | x | x
COC(=O)C1=C(c2ccc(OCc3ccccc3)cc2)C[C@@H]2CC[C@H]1N2C(=O)NCc1cccc(OC)c1 | n | n | n | n | n | x | x
Cc1ccc(-c2cc(-c3ccc(C)cc3)[n+](-c3ccccc3)c(-c3ccc(C)cc3)c2)cc1 | n | 48.9 | n | n | n | n | n
COc1ccc(NC(=O)CN2C(=O)CN=C(c3ccccc3)c3ccccc32)c(OC)c1 | n | x | x | x | n | x | x
COc1ccc(OCC(=O)N2CCN(CCc3ccccn3)CC2)cc1 | n | x | x | x | n | x | x
CC(C)c1ccc(OCC(=O)N2CCN(CCc3ccccn3)CC2)cc1 | x | x | x | x | n | x | x
CCCCCc1nc2ccccc2c(=O)n1-c1ccc(C)cc1 | n | x | x | x | n | x | x
NNC(N)=O | n | 31 | n | n | n | n | n
COC(=O)C1=C(c2ccc(-c3ccccc3)c(F)c2)C[C@@H]2CC[C@H]1N2C(=O)NCCO | n | n | n | n | n | n | n
